# Measured values as given in PubChem BioAssay (NCI).
# Compounds without any hit were thinned out: in the full panel of roughly 83,000, 20% have a hit.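 Compound tested at a single concentration for 48 hours in 96-well plates; a percent growth value below 10 was scored as active.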 A number with no mark means an inactive call. The source made the active and inactive calls.
# What was measured:
# Assay in all cases: NCI-60 one-dose screen, 48 h (100 = growth as untreated, 0 = no growth, -100 = all killed)
# [1] = test system: NCI-H23 lung; details: 10 µM unless noted
# [2] = test system: NCI-H226 lung; details: 10 µM unless noted
# [3] = test system: NCI-H322M lung; details: 10 µM unless noted
# [4] = test system: NCI-H460 lung; details: 10 µM unless noted
# [5] = test system: HOP-92 NSCLC; details: 10 µM
# [6] = test system: NCI-H522 lung; details: 10 µM
# [7] = test system: A549/ATCC NSCLC; details: 10 µM unless noted
# [8] = test system: 786-0 renal; details: 10 µM unless noted
# [9] = test system: COLO 205 colon; details: 10 µM unless noted
SMILES,growth [1],growth [2],growth [3],growth [4],growth [5],growth [6],growth [7],growth [8],growth [9]
COC(=O)c1ccc2[nH]c(O)c(C(=Nc3ccc(N(C)C(=O)CN4CCN(C)CC4)cc3)c3ccc(C)cc3)c2c1,-9.95% (active),5.6% (active),19.8%,-43.1% (active),38.7%,-33.6% (active),-30.2% (active),-85.1% (active),-61.2% (active)
COc1cc(NC(C)CCCN)c2nccc(C)c2c1OC (centres undefined),51.8%,97.2%,103%,109%,,31.6%,144%,98.8%,50.6%
C[C@@H](c1ccc2c(c1)[nH]c1ccc(Cl)cc12)c1nc2ccc(Cl)cc2[nH]1,85.6%,101%,85.8%,82.4%,99.5%,43.6%,88.3%,75.9%,116%
N=C(N)c1ccc(-c2ccc(-c3cc(Cl)cc(Cl)c3)s2)cc1,-77.4% (active),-64.7% (active),-84.4% (active),-81.1% (active),,-41.2% (active),-50.8% (active),-73.3% (active),
Cc1nc(NC(=O)NC2CCCCC2)sc1C(=O)NN,101%,103%,101%,112%,-17.1% (active),0.452% (active),102%,113%,119%
Cc1sc(NC(=O)c2ccc(C(C)(C)C)cc2)c(C(=O)O)c1C,62.9%,92.3%,97.3%,50.9%,66.3%,56.3%,24.4%,73.8%,55.6%
C=C(C)[C@@H]1CC[C@]2(COC(=O)c3ccccc3C(=O)O)CC[C@]3(C)[C@H](CC[C@@H]4[C@@]5(C)CCCNC(C)(C)[C@@H]5CC[C@]43C)[C@@H]12,80.7%,66.3%,93.3%,55.9%,,78.3%,61.4%,84.4%,
Cn1cnc2nc[nH]c2c1=S,98.7%,98.2%,101%,108%,75.2%,86.5%,,101%,116%
O=C(Nn1cnc2ccccc21)N1CCCC1,111%,105%,86.7%,117%,,104%,109%,80.3%,
Cc1ccnc2c(NC(C)CCCN)cc(O)c(O)c12 (centres undefined),40.4%,111%,75.3%,115%,47.6%,12.6%,94.7%,95.1%,77.8%
CCC(CCCN1C(=O)c2ccccc2C1=O)Nc1cc(OC)cc2c(C)ccnc12 (centres undefined),117%,88.2%,104%,114%,72.4%,91.8%,103%,95.9%,104%
Cc1[nH]n(C(=S)Nc2nc3cc(Cl)c(F)cc3s2)c(=O)c1N=Nc1ccc(F)c(Cl)c1,97.4%,95.7%,119%,106%,71.2%,123%,40.1%,,109%
O=c1[nH]c(=S)[nH]c(O)c1/C=C1\C=Nc2ccccc21,82.5%,90.5%,110%,79.5%,54.2%,91.5%,,107%,78.8%
COc1ccc(NC(=O)/C=C(C)/C=C/C=C(C)/C=C/C2=C(C)CCCC2(C)C)cc1,93.4%,78.2%,90.8%,30.6%,,51.7%,39.9%,,33%
COc1cccc2c1nc1cccc(OC)c1[n+]2[O-],9.62% (active),71.2%,78.6%,,31.4%,20.2%,36.8%,32.5%,77.9%
O=C1OC(c2ccc(-c3ccccc3)cc2)=C/C1=C/c1c2ccccc2cc2ccccc12,99.4%,78.5%,113%,,79.2%,109%,25.8%,,101%
